Compounds with a hit are over-represented: about 32% of the library has one in this group of screens.
CYP2C9 act – increases human cytochrome P450 2C9 activity; hit rate 1.4% among 96,000; activation factor at 5 µM; recombinant CYP2C9, luciferin-H conversion, luminescence; stronger effect = higher value; factor 1 = untreated enzyme, 0 = blocked; AID 1024;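 active = activation factor of 2 or more for CYP2C9 at a 5 µM dose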
Target sequence (P11712 whole entry, looked up): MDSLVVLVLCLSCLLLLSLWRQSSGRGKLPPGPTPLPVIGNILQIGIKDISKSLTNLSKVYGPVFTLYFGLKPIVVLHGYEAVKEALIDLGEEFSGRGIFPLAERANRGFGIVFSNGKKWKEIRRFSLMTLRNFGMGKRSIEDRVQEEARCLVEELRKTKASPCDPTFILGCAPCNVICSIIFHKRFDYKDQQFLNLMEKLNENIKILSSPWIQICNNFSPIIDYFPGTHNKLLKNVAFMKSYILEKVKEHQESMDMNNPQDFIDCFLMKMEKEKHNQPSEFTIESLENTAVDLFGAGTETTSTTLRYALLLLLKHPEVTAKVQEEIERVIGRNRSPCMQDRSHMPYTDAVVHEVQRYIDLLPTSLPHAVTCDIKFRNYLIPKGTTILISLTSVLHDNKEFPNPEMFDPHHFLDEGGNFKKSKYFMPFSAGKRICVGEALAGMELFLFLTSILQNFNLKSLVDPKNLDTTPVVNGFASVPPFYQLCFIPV
PostGolgi yeast – growth inhibition of a yeast mutant, post-Golgi transport screen | post-Golgi transport phenotypic cell assay | inhibition, % at 10 µM | hit rate 0.9% among 98,000 | AID 739;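 note: yeast cells grown in 1536-well plates; yeast grown about 18 h at 30C before absorbance read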
CYP2C19 activ – activators of human cytochrome P450 2C19; P33261; recombinant CYP2C19, luciferin-H EGE luminescence; stronger effect = higher value; 0 = fully inhibited enzyme, 1 = untreated enzyme; activation factor at 5 µM; 96,000 tested, under 10 active;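 active = activation factor of at least 2 at 5 µM in the primary screen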
CYP2C19 inhib – human CYP2C19 inhibition; inhibition, % at 5 µM; hit rate 21% among 96,000; AID 778; CYP2C19 Supersomes, luciferin-H EGE luminescence, 30 min; P33261;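 active = CYP2C19 inhibition above a set limit at 5 µM in the primary screen, cut at about 50% in these data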
PostGolgi ctrl – growth of the yeast control strain, post-Golgi counter-screen; inhibition, % at 10 µM; AID 738; hit rate 5% among 98,000; efflux-deficient yeast background strain, growth absorbance A615, 16 h
CYP2C9 inh – human CYP2C9 inhibition; P11712; CYP2C9 Supersomes, luciferin-H conversion, luminescence; inhibition, % at 5 µM; hit rate 20% among 96,000;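 active = blocking of liver enzyme CYP2C9 beyond about 50% at 5 µM, limit read from the data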
Large screens that a line does not name were inactive. Cut-off read from the data, not from the text of the source, unless noted: active = inhibition above about 30%; inactive = the rest.

O=C(NCCc1ccccc1)c1nc2c(nnn2Cc2ccccc2Cl)c(=O)[nH]1	none (no result: CYP2C9 act, CYP2C19 activ, CYP2C19 inhib, CYP2C9 inh)
CCOC(=O)c1sc2nc(CC(=O)OC)nc(NCc3ccc(Cl)cc3)c2c1C	none
Cc1cc(C)c(NN=c2c(=O)c3ccccc3c2=O)c(C)c1	none
Cc1c(Cl)c(C(F)(F)F)nn1CC(=O)N1CCSCC1	none (no result: CYP2C9 act, CYP2C19 activ, CYP2C19 inhib, CYP2C9 inh)
CCCCCOC(=O)C1=C(C)N(C)C(=O)NC1c1cc(Br)c(O)c(OC)c1 (configuration not stated)	CYP2C19 inhib 59, CYP2C9 inh 70
CCOC(=O)c1c(COc2ccccc2)oc2ccc(O)cc12	none
COc1ccc(C(=O)NCCCn2ccnc2)cc1	CYP2C19 inhib 89.0
CCn1c(SCC(=O)c2ccccc2)nnc1-c1ccoc1C	CYP2C19 inhib 97, CYP2C9 inh 54
Cc1ccc(C(=O)Cn2nnc3c(sc4nc5c(c(-c6ccccc6)c43)CCC5)c2=O)cc1	none
O=C(NN=C1CCCC1)C(=O)Nc1cccc(C(F)(F)F)c1	none
Cc1c(C(=O)N2CCCC2)nnn1-c1nonc1N	CYP2C19 inhib 52
COc1ccc(/C=N/Nc2nc(Nc3ccccc3)nc(N3CCCCC3)n2)cc1OC	CYP2C19 inhib 71
CSc1ccccc1N=Cc1nc(-c2ccccc2)oc1O	CYP2C19 inhib 68
COc1ccc(OC)c2[nH]c(=O)c(CCNC(=O)c3cc4ccccc4o3)cc12	CYP2C19 inhib 63
CCNc1nc(SC)nc(N(C#N)CC(=O)OC)n1	none
Cn1cnnc1SCC(=O)N1CCc2ccccc21	none
Cc1ccnc(SCC(=O)n2c3c(c4ccccc42)CC(C)CC3)n1 (configuration not stated)	PostGolgi ctrl 34.8
CCOc1cc(C)c(Cl)cc1S(=O)(=O)NCC1CCCO1 (configuration not stated)	CYP2C19 inhib 89.5
Cc1cccc(NC(=O)CC2C(=O)NCCN2C(=S)Nc2ccccc2)c1 (configuration not stated)	none
CCOC(=O)/C=C1\SCC(=O)N1CC(=O)NC12CC3CC(CC(C3)C1)C2	none
Cc1ccc2c(c1)NC(=O)C(CC(=O)NCc1ccc(F)cc1)O2 (configuration not stated)	none
CC(=O)Nc1ccccc1-c1nc2ccc(C(=O)N3CCN(c4cccc(C)c4)C(C)C3)cc2[nH]c1=O (configuration not stated)	CYP2C19 inhib 69.6, CYP2C9 inh 86.7
Cc1ccc(C(C#N)c2ccc(C(=O)c3ccc(F)cc3)cc2)cc1 (configuration not stated)	CYP2C9 inh 59.7
Cc1ccc(S(=O)(=O)c2c(N)n(Cc3ccco3)c3nc4ccccc4nc23)cc1	CYP2C9 inh 69
Cc1n[nH]c(C)c1S(=O)(=O)N1CCCC(C(=O)N2CCc3ccccc32)C1 (configuration not stated)	CYP2C19 inhib 62
CC1Cc2ccccc2N1C(=O)Cn1cc([N+](=O)[O-])cn1 (configuration not stated)	none
COc1ccc(CNC(=O)C2CCN(c3nccs3)CC2)cc1	none
COC(=O)C1=C(C(=O)OC)SC2(S1)C(C(=O)OC)=C(C(=O)OC)SC1=C2c2cc(C)cc(C)c2NC1(C)C	CYP2C19 inhib 67.3, CYP2C9 inh 78.6
CC(c1ccccc1)N1CC(C(=O)NC2CCCC2)CC1=O (configuration not stated)	none
CC1CCCCC1N1CN=C(Nc2nc3ccccc3s2)NC1 (configuration not stated)	none
Cc1cc(C)nc(SCc2nnc(SCC(=O)Nc3ccccc3C)n2Cc2ccco2)n1	CYP2C19 inhib 62.5, CYP2C9 inh 69.8
CC1CCCC2(C1)NC(=S)c1c(sc3c1CCCC3)N2 (configuration not stated)	none
CN(C(=O)CSc1nc2c(c(=O)[nH]1)CCCC2)C1CCCCC1	CYP2C9 inh 69.3
CC(C)c1ccc(N(C(=O)C(F)(F)F)C(C(=O)NC2CCCCC2)c2ccncc2)cc1 (configuration not stated)	none
Cc1c(NC(=O)COC(=O)Cc2ccc(Cl)cc2)c(=O)n(-c2ccccc2)n1C	none
Cc1nnc(SCC(=O)Nc2ccc3c(c2)COC3=O)n1-c1ccccc1	none
CCOC(=O)C1CCCN(C(=O)Cc2c(F)cccc2Cl)C1 (configuration not stated)	PostGolgi yeast 34.7, CYP2C19 inhib 67.1
CC(=O)c1ccc(N2C(=O)[C@@H]3C(CCC(N)=O)NC4(C(=O)Nc5c4ccc(Cl)c5C)[C@@H]3C2=O)cc1 (some centres not stated)	none
COc1ccc2c(c1)[nH]c1c(=O)n(CCc3cnc[nH]3)cnc12	CYP2C19 inhib 84.9, CYP2C9 inh 96.2

From PubChem
